What was measured:
Assay type in all cases: functional
[1] = molecular target: Solute carrier family 2, facilitated glucose transporter member 1 (Homo sapiens) (UniProt P11166); experiment: ST_JUDE_LEISH: Cytotoxicity at 2uM final concentration against transgenic Leishmania Mexicana promastigotes LmGLUT1 that are glucose transport deficient and complemented with the human glucose transporter GLUT1. Activity is measured by DNA content using SYBR green in vitro
[2] = molecular target: Hexose transporter 1 (Plasmodium falciparum) (UniProt O97467); experiment: ST_JUDE_LEISH: Cytotoxicity at 2uM final concentration against transgenic Leishmania Mexicana promastigotes LmPfHT that are glucose transport deficient and complemented with the Plasmodium falciparum hexose transporter. Activity is measured by DNA content using SYBR green in vitro
[3] = molecular target: Glucose transporter (Leishmania mexicana) (UniProt O61059); experiment: ST_JUDE_LEISH: Cytotoxicity at 2uM final concentration against transgenic Leishmania Mexicana promastigotes LmGT2 that are glucose transport deficient and complemented with the L. Mexicana glucose transporter 2. Activity is measured by DNA content using SYBR green in vitro

Chain of Solute carrier family 2, facilitated glucose transporter member 1 (Homo sapiens) (P11166 whole entry): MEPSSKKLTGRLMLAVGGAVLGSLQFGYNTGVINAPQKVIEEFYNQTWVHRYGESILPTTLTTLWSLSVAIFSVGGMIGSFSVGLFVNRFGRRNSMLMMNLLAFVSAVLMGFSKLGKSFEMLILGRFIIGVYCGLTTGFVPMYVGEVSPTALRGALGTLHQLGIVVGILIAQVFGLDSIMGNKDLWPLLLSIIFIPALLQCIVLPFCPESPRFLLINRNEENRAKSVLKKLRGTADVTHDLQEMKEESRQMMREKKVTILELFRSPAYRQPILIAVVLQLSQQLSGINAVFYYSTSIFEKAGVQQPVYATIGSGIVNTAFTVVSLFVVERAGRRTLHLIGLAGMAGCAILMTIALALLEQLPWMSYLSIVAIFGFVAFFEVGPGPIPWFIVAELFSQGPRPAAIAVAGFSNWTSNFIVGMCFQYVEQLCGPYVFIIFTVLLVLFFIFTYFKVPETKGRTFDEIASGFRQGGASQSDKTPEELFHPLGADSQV

| Structure (SMILES) | inhibition [1] [%] | inhibition [2] [%] | inhibition [3] [%] |
| --- | --- | --- | --- |
| O=[N+]([O-])c1ccc(C2=NN(S(=O)(=O)c3c(Cl)cc(Cl)cc3Cl)CCCC2)cc1 | 0.34 | 0.56 | -0.34 |
| O=C(Nc1ccc(-c2nc3ccccc3[nH]2)cc1)c1cccc(S(=O)(=O)N2CCOCC2)c1 | 4.9 | 5.13 | 4.05 |
| Clc1nc2ccccn2c1C=Cc1ccc2ccccc2n1 | 2.64 | 3.43 | 2.76 |
| CCCc1cc2c3c(N)nc(N)nc3ccc2n1C(CC)CC | 46.3 | 54.9 | 42.6 |
| Fc1cccc(Nc2nc(NCCc3ccc(Cl)cc3)nc(Nc3cccc(F)c3)n2)c1 | 2.39 | 2.12 | -4.86 |
| Nc1nc(N)c2c(ccc3nn(S(=O)(=O)N4CCCC4)cc32)n1 | 4.35 | 4.05 | 4.06 |
| CCn1c2ccccc2c2cc(Cc3cnc(N)nc3N)ccc21 | 9.49 | 8.51 | 3.47 |
| Cc1ccc(F)c(CN2CCC(N3CC(c4ccccc4)(c4ccccc4)OC3=O)CC2)c1Cl | 10.4 | 9.52 | 9.68 |
| c1ccc(CNCCn2c(-c3ccc4c(c3)CCO4)nc3c(N4CCCC4)cccc32)cc1 | 11.7 | 8.74 | 6.86 |
| FC(F)(F)CNc1nc(Nc2ccc3ncccc3c2)nc2[nH]ccc12 | 21.8 | 17.9 | 8.14 |
| O=C(NCc1ccccc1)NC(CCCN1CCC(Oc2cccc(Cl)c2)CC1)c1ccc(Cl)c(Cl)c1 (centres undefined) | 2.71 | -0.32 | -0.18 |
| CNc1ccc(CNCc2ccc(-c3ccc(-c4nc5cccc(C)c5[nH]4)cc3)cc2)cc1 | 18.3 | 15.5 | 7.71 |
| COc1ccc(CN2CCCC(C(=O)c3ccc(C(F)(F)F)cc3)C2)c(O)c1 (centres undefined) | 4.79 | 4.48 | 3.56 |
